The source of these data is ChEMBL document CHEMBL3988442, “University of Dundee, Small-Polar-MMV Screening Library” (2021).

Test [1] has as its target T1, Aspartate--tRNA(Asp/Asn) ligase (Mycobacterium tuberculosis (strain ATCC 25618 / H37Rv)) (UniProt P9WFW3). Further: in the data most compounds retested in dose-response had high values.
T1 sequence (whole entry): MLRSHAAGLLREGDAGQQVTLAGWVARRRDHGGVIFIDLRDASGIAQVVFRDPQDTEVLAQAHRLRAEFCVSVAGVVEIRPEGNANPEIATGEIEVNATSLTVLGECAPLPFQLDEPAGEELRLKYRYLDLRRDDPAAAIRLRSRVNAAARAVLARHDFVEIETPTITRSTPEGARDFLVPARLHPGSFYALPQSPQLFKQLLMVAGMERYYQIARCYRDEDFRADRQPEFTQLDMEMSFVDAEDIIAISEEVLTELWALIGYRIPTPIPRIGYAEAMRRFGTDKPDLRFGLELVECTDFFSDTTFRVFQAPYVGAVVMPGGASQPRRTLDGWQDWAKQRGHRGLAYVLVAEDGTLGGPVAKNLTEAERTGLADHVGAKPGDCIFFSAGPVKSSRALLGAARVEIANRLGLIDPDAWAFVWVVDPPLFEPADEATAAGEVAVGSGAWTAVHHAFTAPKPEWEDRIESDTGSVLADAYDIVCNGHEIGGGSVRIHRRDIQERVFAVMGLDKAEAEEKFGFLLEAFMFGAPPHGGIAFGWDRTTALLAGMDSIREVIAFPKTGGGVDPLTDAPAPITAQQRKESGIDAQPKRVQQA
Nature of the test: Assay for Asp RNA synthetase-1 from Mycobacterium tuberculosis. It is filed as functional. Further details: scale not given: direction of the effect not stated beside the values. To be noted: 30 µM.

Test [2] has as its target Shiga toxin 2 (Escherichia coli O157:H7) (UniProt P09385+P09386). Nature of the test: E. coli 0.157:H7 Shiga Toxin SOP - stx2 screening assay. It is filed as functional. Also on record: scale not given: direction of the effect not stated beside the values. To be noted: 30 µM.

SMILES strings stand for the structures.

Regarding `CC(C)(C)NC(=O)CN1CCN(C(=O)Nc2ccc(F)cc2F)CC1`, the values for the Percent Effect in test [1] and in test [2] were -2.94% and -44.1%, respectively.

Take `c1cnc(NCc2ncn3c2CN(Cc2cccnc2)CCC3)nc1`: the Percent Effect in test [1] is -2.66%; in test [2], -5.14%.

In the case of `Cc1ccc(C(=O)N2CCC3(CC2)NC(=O)CC3c2ccccc2)cn1` (stereo not drawn), the Percent Effect was 3.23% in test [1] and -13.9% in test [2].

Turning to `O=C1CC(c2cccnc2)c2c(c(C(=O)O)cn2-c2ccccc2)N1` (stereo not drawn), the Percent Effect in test [1] is 4.82%; in test [2] it was -6.55%.

For the compound `CCCc1n[nH]c(C2CN(CCNS(=O)(=O)CC)CCO2)n1` (stereo not drawn), the Percent Effect in test [1] was 2.63%; in test [2], -17%.

In the case of `Cc1cccc(CS(=O)(=O)CC(=O)NCCCOC(C)C)c1`, the Percent Effect was -3.37% in test [1] and -44.7% in test [2].

Turning to `CC(C)(C)c1nc(CN2CCCC(Cn3cncn3)C2)cs1` (stereo not drawn), the Percent Effect in test [1] stood at 4.23%; in test [2], 13.2%.

As for `O=C(CCCNc1ncccn1)N1CCCC(n2cccn2)C1` (stereo not drawn), the Percent Effect in test [1] was 3.16%; in test [2], 1.16%.

With `Cc1ccoc1C(=O)N1C[C@@H]2[C@@H](C1)OCC(=O)N2Cc1cccnc1`, the Percent Effect in test [1] was 2%; in test [2], -12.8%.

Take `COc1ccc(C(C)N2CCN(Cc3nccn3C)CC2)cc1Cl` (stereo not drawn): the Percent Effect was -0.0303% in test [1] and 16% in test [2].

With `CN(C)S(=O)(=O)N1CCN(C(=O)c2ccc3ccn(C)c3c2)CC1`, the Percent Effect in test [1] is -0.254%; in test [2] it was 4.4%.

Take `CC(=O)c1cn(CCC(=O)N[C@H](C(=O)O)C(C)C)c2ccccc12`: the Percent Effect is -1.95% in test [1] and -36.7% in test [2].

`Cc1nc(CN2CCCC(N(C)Cc3nnsc3Cl)C2)no1` (stereo not drawn): the Percent Effect in test [1] is -2.25%; in test [2], 18.2%.

In the case of `COc1c(CNCc2ccc(C(=O)N(C)C)cc2)c(C)nn1C`, the Percent Effect was 2.9% in test [1] and -13.9% in test [2].

In the case of `COc1ccc(Br)c(C(=O)NCC2CCN(C(=O)c3ccoc3)CC2)c1`, the Percent Effect was -5.03% in test [1] and 0.84% in test [2].

As to `CCOCCCn1c(NC(=O)c2scnc2C)nc2ccccc21`, the figures for the Percent Effect in test [1] and in test [2] were -5.62% and -30.2%, respectively.

Take `Cc1cccc(N2CC[C@@H]3CN(C(=O)c4ccco4)CCO[C@@H]3C2)n1`: the Percent Effect in test [1] is -0.221%; in test [2], 1.6%.

As for `COc1cc(C)c(S(=O)(=O)NCc2cccnc2N(C)C)c(C)c1`, the Percent Effect in test [1] was 2.73%; in test [2] it was -18.1%.

In the case of `CC(NC(=O)c1cccs1)C(=O)NCc1ccccc1CN1CCCC1` (stereo not drawn), the results for the Percent Effect in test [1] and in test [2] were -4.19% and -31.6%, respectively.

With `COc1c(CNCC(O)c2cccc(F)c2)c(C(C)C)nn1C` (stereo not drawn), the Percent Effect in test [1] is 7.7%; in test [2], 15.6%.

Turning to `CNC(=O)C1Cn2ccnc2C2(CCN(Cc3cccc(C)n3)CC2)O1` (stereo not drawn), the figures for the Percent Effect in test [1] and in test [2] were 1.82% and 0.0939%, respectively.

Turning to `CCC(CC)C(O)CNC(=O)Nc1cc(C)nn1C` (stereo not drawn), the values for the Percent Effect in test [1] and in test [2] were -1.77% and -3.6%, respectively.

Consider `Cc1cccc(C(=O)N2C[C@@H]3CCN(c4cccnc4)C[C@@H]3C2)c1`, for which the figures for the Percent Effect in test [1] and in test [2] were 3.96% and -5.99%, respectively.

For the compound `O=C(NCC1CC1)C1CN(C(=O)c2cccnc2)CC12CCOCC2` (stereo not drawn), the Percent Effect in test [1] was -2.58%; in test [2] it was -10.2%.

For `Cc1ccc(CC(=O)N2Cc3nccn3CC(Cn3cccn3)C2)cc1` (stereo not drawn), the Percent Effect is 0.0228% in test [1] and -2.6% in test [2].

As to `COc1ccc(OCC(=O)NS(=O)(=O)c2cc(F)ccc2F)cc1`, the Percent Effect in test [1] is -1.01%; in test [2] it was -20.6%.

`Cc1ccc(CN2Cc3nnn(C)c3C(COCCN(C)C)C2)s1` (stereo not drawn): the Percent Effect in test [1] is -3%; in test [2] it was -6.76%.

As for `Cc1nc(C)n(CC2CCCN2Cc2ccn(-c3ccccc3)n2)n1` (stereo not drawn), the Percent Effect in test [1] was 0.0463%; in test [2], -14.6%.

`Cc1cnn(CC2CCCCN2C(=O)c2ccc3[nH]nnc3c2)c1` (stereo not drawn): the Percent Effect turned out to be 0.548% in test [1] and 30.9% in test [2].

`O=S(=O)(Nc1cnn(C2CCOCC2)c1)c1ccc(F)c(F)c1`: the Percent Effect in test [1] is 3.75%; in test [2] it was 1.76%.

In the case of `O=C(c1cccnc1)N1C[C@@H]2CC[C@H](C1)N(Cc1cccc(Cl)c1F)C2`, the Percent Effect in test [1] is 9.03%; in test [2] it was -10.5%.

On to `O=C1CC2(CCN(CC3CC3)C2)CN1c1ccc2c(c1)OCO2` (stereo not drawn), for which the Percent Effect in test [1] was 14.6%; in test [2] it was -55.4%.

Regarding `c1cnc2c(c1)cc(C1CCOCC1)n2CCN1CCOCC1`, the Percent Effect is 3.26% in test [1] and 4.5% in test [2].

Consider `O=C(c1ccc[nH]1)N1C[C@H]2CN(Cc3cccc(F)c3)C(=O)[C@H]2C1`, for which the Percent Effect is 0.565% in test [1] and -9.53% in test [2].

For the compound `Cc1cc(C)n(CC2CCCN2C(=O)CCc2cscn2)n1` (stereo not drawn), the Percent Effect is -0.678% in test [1] and 17% in test [2].

For `COc1c(CNCc2cnn(C)c2)c(C(C)C)nn1C`, the Percent Effect is -1.63% in test [1] and 6.94% in test [2].

With `COc1ccc(CN2CCOC3(CCCN(c4nnc(C)o4)C3)C2)cc1` (stereo not drawn), the figures for the Percent Effect in test [1] and in test [2] were -5.88% and 7.44%, respectively.

In the case of `CCSc1cc(C(=O)NCCC(=O)Nc2ccccn2)ccn1`, the Percent Effect in test [1] was -1.96%; in test [2] it was -56.5%.

For `CN(C)C(=O)CN1CCCC2(CCN(c3ccsc3)C2=O)C1` (stereo not drawn), the Percent Effect in test [1] is 2.4%; in test [2], -21.7%.

Turning to `O=C(O)c1cc(S(=O)(=O)N2CCOc3ccccc32)ccc1F`, the Percent Effect in test [1] was -4.32%; in test [2], -3.29%.

As to `CCc1nc(C)c([C@H]2CN(C)C[C@@H]2C(=O)Nc2ccc(OC)cc2)[nH]1`, the Percent Effect in test [1] was -1.19%; in test [2], 9.62%.

For `Cc1cnc(CNC(=O)NCc2cccnc2N(C)C)s1`, the figures for the Percent Effect in test [1] and in test [2] were -2.25% and -0.447%, respectively.

Turning to `CCn1cc2c(n1)C(COC)CN(C(=O)COc1ccccc1C)C2` (stereo not drawn), the Percent Effect in test [1] amounted to 2.12%; in test [2], 3.11%.

In the case of `N#Cc1cn(C2CC2)c(=O)n(CC(O)c2ccccc2F)c1=O` (stereo not drawn), the Percent Effect in test [1] was 0.3%; in test [2] it was 14.2%.

Take `O=C(N[C@@H]1CN(Cc2ccccc2)C[C@@H]2CCCO[C@@H]21)C1CC1`: the Percent Effect in test [1] was 1.66%; in test [2] it was -19.6%.

Consider `Cc1cnn(CC2CCCN2Cc2nnc(Cc3ccccc3)o2)c1` (stereo not drawn), for which the Percent Effect in test [1] is -0.062%; in test [2], 20%.

Regarding `CCN1CCN(c2ncc(-c3cc(C)no3)c(-c3ccoc3C)n2)CC1`, the Percent Effect in test [1] is 0.313%; in test [2], -6.58%.

For `CN(C)C[C@H]1OC[C@@H]2CCN(S(=O)(=O)c3cccs3)C[C@@H]21`, the Percent Effect was -0.29% in test [1] and -8.75% in test [2].

As to `O=C(c1ccc(OCC2CC2)nc1)N1CCCC(n2ccnc2)C1` (stereo not drawn), the Percent Effect in test [1] is -9.61%; in test [2], -43.4%.
